From PubChem BioAssay (NCATS) come the findings set out here.

The nature of test [1]: Quantitative High-Throughput drug screen in 47 multiple myeloma cell lines against the NCATS MIPE library collection: Karpas417_ECACC cell viability assay (AID 1918961). Further: potency means the concentration at half of the fitted maximal effect. The conditions noted are these: Karpas417 myeloma viability, CellTiter-Glo ATP luminescence, 48 h; viability (% of DMSO): at 45.8 µM (top of the series). Summed up: (§1)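 CellTiter-Glo ATP luminescence gave viability after 48 h compound treatment at 37C of 500 multiple myeloma cells per well. Normalisation used DMSO-only wells as 100% and media-only wells as 0% viability; primary qHTS of approved and investigational drugs.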

A short description of test [2]: Quantitative High-Throughput drug screen in 47 multiple myeloma cell lines against the NCATS MIPE library collection: JIM1_ECACC cell viability assay (AID 1918964; further: potency means the concentration at half of the fitted maximal effect). Summed up: as §1
The nature of test [3]: Quantitative High-Throughput drug screen in 47 multiple myeloma cell lines against the NCATS MIPE library collection: INA6_PLB cell viability assay (AID 1918965; further: nearly all actives have a fitted effect of over 55% in size; further: potency means the concentration at half of the fitted maximal effect). The method in brief: as §1
A short description of test [4]: Quantitative High-Throughput drug screen in 47 multiple myeloma cell lines against the NCATS MIPE library collection: JJN3_DSMZ cell viability assay (AID 1918966; further: nearly all actives have a fitted effect of over 50% in size; further: potency means the concentration at half of the fitted maximal effect). Summed up: as §1
Test [5] can be described thus: Quantitative High-Throughput drug screen in 47 multiple myeloma cell lines against the NCATS MIPE library collection: H1112_PLB cell viability assay (AID 1918967; further: nearly all actives have a fitted effect of over 30% in size; further: potency means the concentration at half of the fitted maximal effect). Summed up:
as §1

A short description of test [6]: Quantitative High-Throughput drug screen in 47 multiple myeloma cell lines against the NCATS MIPE library collection: Karpas25_ECACC cell viability assay (AID 1918968; further: nearly all actives have a fitted effect of over 35% in size; further: potency means the concentration at half of the fitted maximal effect). Summed up: as §1
Test [7] in a line: Quantitative High-Throughput drug screen in 47 multiple myeloma cell lines against the NCATS MIPE library collection: KMS27_JCRB cell viability assay (AID 1918970). Further: nearly all actives have a fitted effect of over 30% in size. Further: potency means the concentration at half of the fitted maximal effect. Particulars: KMS27 myeloma cells, CellTiter-Glo ATP viability, 48 h; viability (% of DMSO): at 45.8 µM (top of the series). Summed up: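 KMS27_JCRB myeloma cells, 500 per well, exposed 48 h at 37 C, 5% CO2 to MIPE 4.0 compounds. Viability from ATP by CellTiter-Glo luminescence, normalized to DMSO (100%) and medium-only (0%) wells.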
In general terms: In ATP-based viability assays light output follows the ATP content of the culture.

Test [8] in a line: Quantitative High-Throughput drug screen in 47 multiple myeloma cell lines against the NCATS MIPE library collection: KMS12BM_JCRB cell viability assay (AID 1918971). Further: nearly all actives have a fitted effect of over 35% in size. Further: potency means the concentration at half of the fitted maximal effect. Summed up: (§2)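 Relative luminescence from CellTiter-Glo served as the viability signal, referenced to DMSO-treated (100%) and cell-free medium (0%) controls. Treatment lasted 48 hours at 37C with 500 cells per well.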

Test [9] is described as follows: Quantitative High-Throughput drug screen in 47 multiple myeloma cell lines against the NCATS MIPE library collection: KMS12PE_JCRB cell viability assay (AID 1918972). Further: nearly all actives have a fitted effect of over 30% in size. Further: potency means the concentration at half of the fitted maximal effect. The method in brief: as §1
A short description of test [10]: Quantitative High-Throughput drug screen in 47 multiple myeloma cell lines against the NCATS MIPE library collection: KMS20_JCRB cell viability assay (AID 1918973). Further: nearly all actives have a fitted effect of over 45% in size. Further: potency means the concentration at half of the fitted maximal effect. The method in brief:
as §1

A short description of test [11]: Quantitative High-Throughput drug screen in 47 multiple myeloma cell lines against the NCATS MIPE library collection: KMS21BM_JCRB cell viability assay (AID 1918974). Further: potency means the concentration at half of the fitted maximal effect. The conditions noted are these: ATP luminescence, 48 h; viability: at 45.8 µM (top of the series). Summed up: as §1
Test [12] in a line: Quantitative High-Throughput drug screen in 47 multiple myeloma cell lines against the NCATS MIPE library collection: NCIH929_DSMZ cell viability assay (AID 1918978). Further: nearly all actives have a fitted effect of over 35% in size. Further: potency means the concentration at half of the fitted maximal effect. Summed up: (§3)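 ATP-based CellTiter-Glo luminescence after 48 h drug exposure (37 °C, 5% CO2) of 500 myeloma cells per well. DMSO-only wells set 100% viability, media-only wells 0%; MIPE 4.0 library added by pin tool.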

The nature of test [13]: Quantitative High-Throughput drug screen in 47 multiple myeloma cell lines against the NCATS MIPE library collection: MM1S_ATCC cell viability assay (AID 1918980). Further: nearly all actives have a fitted effect of over 45% in size. Further: potency means the concentration at half of the fitted maximal effect. Summed up:
as §3

A short description of test [14]: Quantitative High-Throughput drug screen in 47 multiple myeloma cell lines against the NCATS MIPE library collection: MM1R_ATCC cell viability assay (AID 1918981). Further: nearly all actives have a fitted effect of over 35% in size. Further: potency means the concentration at half of the fitted maximal effect. Summed up: as §3
The nature of test [15]: Quantitative High-Throughput drug screen in 47 multiple myeloma cell lines against the NCATS MIPE library collection: JIM3_ECACC cell viability assay (AID 1918963; further: nearly all actives have a fitted effect of over 35% in size; further: potency means the concentration at half of the fitted maximal effect). Summed up:
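Myeloma cells (500 per well) were exposed to MIPE 4.0 compounds by pin transfer and incubated 48 hours at 37C, 5% CO2. Viability was read as ATP by CellTiter-Glo luminescence, normalised to DMSO (100%) and media-only (0%) wells.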

Test [16] in a line: Quantitative High-Throughput drug screen in 47 multiple myeloma cell lines against the NCATS MIPE library collection: KMS26_JCRB cell viability assay (AID 1918975). Further: nearly all actives have a fitted effect of over 45% in size. Further: potency means the concentration at half of the fitted maximal effect. The method in brief: as §2
A short description of test [17]: Quantitative High-Throughput drug screen in 47 multiple myeloma cell lines against the NCATS MIPE library collection: MMM1_PLB cell viability assay (AID 1918976). Further: nearly all actives have a fitted effect of over 35% in size. Further: potency means the concentration at half of the fitted maximal effect. The method in brief: as §3
The nature of test [18]: Quantitative High-Throughput drug screen in 47 multiple myeloma cell lines against the NCATS MIPE library collection: OCIMY1_PLB cell viability assay (AID 1918979). Further: nearly all actives have a fitted effect of over 35% in size. The method in brief:
as §3

Test [19] in a line: Quantitative High-Throughput drug screen in 47 multiple myeloma cell lines against the NCATS MIPE library collection: MOLP8_DSMZ cell viability assay (AID 1918977). Further: nearly all actives have a fitted effect of over 45% in size. Summed up:
as §3

SMILES strings stand for the structures. Records with an inconclusive call do not appear. Active and inactive are the calls of the source. The call rests on the fitted dose curve; in most records, active means well fitted curve in the direction sought with a large enough effect; inconclusive means small, poorly fitted or top-dose-only effect, or another doubt; inactive means no such curve, though single readings can be large; an effect the other way counts as inactive or inconclusive.

For the molecule `Cc1[nH]c(C=C2C(=O)Nc3ccccc32)c(C)c1CCC(=O)O`, the Potency in test [1] is 23500 nM (active); in [2], 2960 nM (active); in [3], 3720 nM (active); in [4], 18700 nM (active); in [5], 4180 nM (active); in test [6], 10500 nM (active). Besides, the Potency in [7] was 5900 nM (active); in test [8] it was 5900 nM (active); in [9], 9350 nM (active); in [10], 11800 nM (active); in [11], 11800 nM (active); in [12], 7430 nM (active). The figures for the Potency in [13] and in [14] were 83.3 nM (active) and 526 nM (active), respectively.

Consider `NC(=O)c1ncn([C@@H]2O[C@H](CO)[C@@H](O)[C@@H]2O)c1N`, for which the Potency result in [1], in [15], in test [4], in test [5], in test [7] and in [8] was “inactive” in each case. For the same molecule, the Potency entry in [16], in test [12], in test [18], in test [13] and in test [14] was “inactive” in each case. Further, the Potency in test [17] was 2640 nM (active).

Regarding `CC(C)N(CC[C@H](c1ccccc1)c1cc(CO)ccc1O)C(C)C`, the Potency result in test [1], in [15], in test [3], in test [6], in test [7] and in test [8] was “inactive” in each case. Besides, the Potency result in test [9], in [16], in [19], in [12] and in [14] was “inactive” each time.

For `CCOC(=O)N1CCN([N+]([O-])=NOc2ccc([N+](=O)[O-])cc2C#N)CC1`, the Potency in test [1] is 66.2 nM (active); in [15], 1050 nM (active); in test [3], 1180 nM (active); in test [4], 418 nM (active); in test [5] it was 526 nM (active); in test [6] it was 743 nM (active). In addition, the Potency is 372 nM (active) in test [7]; 1480 nM (active) in test [8]; 833 nM (active) in [9]; 935 nM (active) in test [16]; 526 nM (active) in test [17]; 2960 nM (active) in [12]. Also, the Potency in test [13] and in test [14] was 1320 nM (active) in each case.

Regarding `OC[C@H]1OC(O)C[C@@H](O)[C@H]1O` (some centres undefined), the Potency result in test [1], in test [15], in [5], in [7], in test [16] and in test [17] was “inactive” in each case. Besides, the Potency result in [19], in test [18] and in [13] was “inactive” each time.

Turning to `CCN(C(=O)c1c(O)c2c(Cl)cccc2n(C)c1=O)c1ccccc1`, the viability (% of DMSO) in [1] is 104% (active). The Potency result in test [15], in [6], in test [8], in test [19], in test [12] and in [18] was “inactive” each time. The Potency result in test [14] is “inactive”. For the same molecule, the Potency in test [7] is 16600 nM (active).

Consider `COc1ccc(CCC(=O)c2c(O)cc(O[C@@H]3O[C@H](CO)[C@@H](O)[C@H](O)[C@@H]3O[C@@H]3O[C@@H](C)[C@H](O)[C@@H](O)[C@@H]3O)cc2O)cc1O`, for which the Potency entry in [1], in [7], in test [8], in [9], in test [16] and in test [17] was “inactive” throughout. Also, the Potency entry in test [18] and in test [14] was “inactive” in each case. The Potency is 18700 nM (active) in test [15] and 9350 nM (active) in [6].

Consider `c1cc(CN2CCCNCCNCCCNCC2)ccc1CN1CCCNCCNCCCNCC1`, for which the viability (% of DMSO) in test [1] is 134% (active). For the same molecule, the Potency entry in test [15], in test [3], in test [5], in test [7], in test [8] and in [16] was “inactive” each time.

In the case of `C=C[C@@H]1CN2CCC1C[C@H]2[C@H](O)c1ccnc2ccc(OC)cc12` (some centres undefined), the Potency entry in test [1], in test [15], in [5], in test [7], in [8] and in [19] was “inactive” each time. Further, the Potency entry in test [12], in test [18] and in test [14] was “inactive” in each case.

Turning to `NS(=O)(=O)OC[C@@H]1C[C@@H](n2ccc3c(N[C@H]4CCc5ccccc54)ncnc32)C[C@H]1O`, the Potency entry in [1] was “inactive”. Besides, the Potency is 13200 nM (active) in [15]; 118 nM (active) in test [3]; 1320 nM (active) in test [4]; 833 nM (active) in test [6]; 6620 nM (active) in test [8]; 2640 nM (active) in [16]. Further, the Potency in [12] was 833 nM (active); in [13] it was 2640 nM (active).

For `COc1cc2c(cc1O)CCC1C2CC[C@@]2(C)C1CC[C@@H]2O` (some centres undefined), the Potency entry in test [1] is “inactive”. In addition, the Potency in test [15] is 1320 nM (active); in test [3], 1660 nM (active); in test [4], 8330 nM (active); in test [6] it was 2960 nM (active); in test [8] it was 1180 nM (active); in [16] it was 3720 nM (active). Further, the Potency in test [17] is 6620 nM (active); in test [12] it was 7430 nM (active); in test [13] it was 4690 nM (active).

As to `CCCCCCCCCCCCCCCC(=O)OC[C@@H](NC(=O)C(Cl)Cl)[C@H](O)c1ccc([N+](=O)[O-])cc1`, the Potency result in [1], in test [15], in [2], in test [5], in test [7] and in [9] was “inactive” in each case. In addition, the Potency entry in [10], in test [11], in test [16] and in [19] was “inactive” in each case.
